Assay outcomes as filed in PubChem.
An excerpt weighted towards active compounds, which were near 2.2% of everything screened.
ADAM10 inh: ADAM10 inhibition, QFRET primary screen | actives 0.62% (n = 370,000) | O14672 | recombinant ADAM10, EDANS/DABCYL FRET peptide cleavage, 3 h | AID 720582 | inhibition, % at 7 µM;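 active = inhibition above a per-campaign cutoff equal to the mean of compounds falling between control-based bounds plus 3 SD, cut at about 20% in these data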;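 note: 0% = DMSO wells while the 100% control is not disclosed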
KLK7 zymogen act: activates the human kallikrein-7 zymogen; P49862; purified proKLK7, EDANS-DABCYL substrate fluorescence; 100% is mature enzyme control, 0% vehicle; activation, % at 7 µM; actives 0.9% (n = 370,000); AID 652039;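 active = activation above the mean of all tested compounds plus 3 SD, computed per campaign excluding outliers beyond control limits, cut at about 13% in these data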
Target sequence (P49862 whole entry, looked up): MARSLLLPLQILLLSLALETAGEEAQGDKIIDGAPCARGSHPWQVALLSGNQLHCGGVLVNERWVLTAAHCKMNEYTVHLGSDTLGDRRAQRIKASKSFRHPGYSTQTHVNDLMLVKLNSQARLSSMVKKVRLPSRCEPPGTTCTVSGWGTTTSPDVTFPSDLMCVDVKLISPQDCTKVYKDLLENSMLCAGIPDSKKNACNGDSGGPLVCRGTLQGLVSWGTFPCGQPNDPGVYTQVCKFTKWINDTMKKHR
NPR2 activator: GC-B (human) receptor activation; HEK293-GC-B cells, CNP EC30, cGMP TR-FRET; 0% at EC30 CNP, 100% saturating CNP; activation, % at 10 µM; P20594; actives 0.11% (n = 370,000);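 active = activation at 10 µM reaching about 35% in either raw or pattern-adjusted values, limit read from the data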
ADAM17 inh: inhibits human ADAM17. P78536. inhibition, % at 6.95 µM. AID 720648. actives 0.83% (n = 370,000). recombinant ADAM17, EDANS/DABCYL FRET peptide cleavage;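 active = inhibition above the mean of compounds lying between control limits plus 3 SD, set per campaign, cut at about 8.5% in these data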;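 note: 0% = DMSO-only wells as the low control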
NPR1 activator: GC-A (human) enzyme activation; HEK293 GC-A cells, cGMP TR-FRET, EC30 ANP; 0% at EC30 ANP, 100% saturating ANP; activation, % at 10 µM; actives 0.14% (n = 370,000); in the data active = activation above about 40%
ADAM10 confirm: confirmation of inhibitors of human ADAM10. inhibition, % at 6.95 µM. actives 1% (n = 2,100). shares compounds with ADAM10 inh. AID 743208. ADAM10 QFRET peptide cleavage, EDANS fluorescence;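 active = inhibition above about 20% chosen separately for each screening run, limit read from the data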;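 note: 0% = DMSO wells and 100% = marimastat wells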
ADAM17 ctr: inhibits human ADAM17 in ADAM10 exosite counter-screen; inhibition, % at 6.95 µM; ADAM17 QFRET peptide cleavage, EDANS fluorescence; AID 743214; shares compounds with ADAM10 inh; actives 0.5% (n = 2,100);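 active = mean triplicate inhibition above the solvent-only control wells' mean plus 3 SD, cut at about 12% in these data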;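 note: 0% = DMSO wells and 100% = marimastat wells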
An asterisk follows results filed as active; · = no result shown.

SMILES	ADAM10 inh	KLK7 zymogen act	NPR2 activator	ADAM17 inh	NPR1 activator	ADAM10 confirm	ADAM17 ctr
Cc1ccc(/C=C/C(=O)Nc2ccc(S(=O)(=O)Nc3onc(C)c3C)cc2)cc1	21*	0	0	1	-1	-1	0
CCn1cnc2c1c(=O)n(CC(=O)OC)c(=O)n2Cc1ccccc1	-8	0	12	-3	4	·	·
CC(C)(C)Nc1scc(-c2ccccc2)[n+]1-c1ccccc1	42*	0	-3	-18	-7	-1	0
COc1ccc(-c2cc(C(F)(F)F)nc(S(=O)(=O)CCCC(=O)Nc3cc(C)on3)n2)cc1OC	-4	3	-2	-3	13	·	·
O=S(=O)(c1ccc(CN2CCOCCOCCN(Cc3ccc(S(=O)(=O)C(F)(F)F)cc3)CCOCC2)cc1)C(F)(F)F	5	·	-4	1	-1	·	·
O=C(NC1CCCCN(Cc2cccc(C(F)(F)F)c2)C1=O)c1ccc(F)cc1 (stereo not given)	-1	0	6	0	6	·	·
Cc1ccc(CSc2nnc(CNc3ccc(F)cc3)o2)cc1	26*	1	-4	5	5	2	1
O=C(NC(C(=O)N/N=C/c1cccc2ccccc12)c1n[nH]c(=O)c2ccccc12)c1ccccc1 (stereo not given)	22*	-6	-6	7	-4	19	6
Cc1n[nH]c(C)c1N=Nc1ccc(Br)cc1	21*	1	-10	8	22	3	1
Oc1ccc(C[C@H]2CNC(=S)N2C[C@H]2CCCN2C[C@H](Cc2ccccc2)N2C[C@H](Cc3ccc(O)cc3)N(CCc3ccccc3)C2=S)cc1	28*	0	-1	7	2	12	4
CC1(C(=O)Nc2ccc3c(c2)OCO3)CCN1C(=O)C1CCCCC1 (stereo not given)	9	0	-7	5	-1	·	·
CC(C)C[C@H]1COc2cc(Br)ccc2S(=O)(=O)N1Cc1cn(Cc2ccc(C(F)(F)F)cc2)nn1	-3	0	4	-3	0	·	·
N#Cc1ccc(CN(Nc2ccccc2)c2ccccc2)cc1	27*	6	-6	8	-4	5	2
CN(Cc1ccccc1Cl)C(=O)CN1C(=O)C2(OCCCO2)c2ccccc21	-9	0	-1	0	-1	·	·
Cc1ccc2c(c1)C1CS(=O)(=O)N(Cc3ccc(F)cc3)CN1C2 (stereo not given)	-5	0	-1	-1	-3	·	·
O=S(=O)(NC1CCCCC1NS(=O)(=O)c1ccc(F)cc1)c1ccc(F)cc1 (stereo not given)	20*	0	2	2	-1	1	1
CCCCCC(=O)Nc1ccc2oc(-c3cccnc3)nc2c1	-245	2	-3	-83	1	·	·
O=C(CN1CCN(S(=O)(=O)c2ccc(Br)cc2)CC1)Nc1ccc2c(c1)OCO2	21*	0	-5	1	-1	0	0
C=CCN(C)CC#Cc1ccccc1C	-8	0	11	-2	4	·	·
CCO[C@H]1OC(C(=O)NCc2ccccc2)=C[C@@H](c2cn(C(C)=O)c3ccccc23)[C@@H]1CCCO	26*	0	5	3	-1	4	2
CC[C@]12c3[nH]c4ccc(Cl)cc4c3CCN1C(=O)[C@@H](CC(=O)NCc1cccc(C(F)(F)F)c1)C[C@@H]2C(=O)N1CCN(C(=O)c2ccco2)CC1	23*	1	-3	3	-6	0	2
Cc1ccc(CN2CCCCC(NC(=O)c3ccc(F)cc3)C2=O)cc1 (stereo not given)	3	0	2	2	2	·	·
CCOC(=O)[C@@H]1[C@H]2COc3ccc(Br)cc3[C@H]2N2C(=O)N(c3ccc(F)cc3)C(=O)[C@]12C	25*	0	-12	4	-5	5	2
COc1ccccc1-c1ccc2c(c1)C(C)(Cc1cc(Cl)ccc1C(F)(F)F)C(=O)N2 (stereo not given)	21*	1	-17	7	-14	4	1
Cc1ccc(NC(=O)C2CCCN(c3nnc(-n4cccc4)s3)C2)cc1C (stereo not given)	-7	-1	3	-3	0	·	·
SMILES	ADAM10 inh	KLK7 zymogen act	NPR2 activator	ADAM17 inh	NPR1 activator	ADAM10 confirm	ADAM17 ctr
CC(C)CC(NS(=O)(=O)OCC(Cl)(Cl)Cl)c1ccccc1 (stereo not given)	20*	-1	-8	4	-2	6	2
O=C(NCc1cccc(Cl)c1)O[C@H]1CC[C@@]23CCCN2C(=O)CCC[C@H]3C1	-1	·	3	-4	-5	·	·
COC(=O)[C@]1(CNC(=O)C(C)(C)C)CC(=O)N(Cc2ccc(Cl)cc2)[C@@H]1c1ccc(OC)cc1	8	0	-17	3	-16	·	·
O=c1[nH]c(C2CCN(S(=O)(=O)/C=C/c3ccccc3)CC2)nc2c1nnn2Cc1ccc(F)cc1	29*	0	-5	8	8	2	2
COc1ccc(OC)c2c1C(=O)c1ccccc1C2=O	-1	0	-4	-1	-2	·	·
N#Cc1ccc(CSc2nc(N)cc(N)n2)cc1	0	0	1	-2	1	·	·
CC(=O)C1(C(=O)NCc2ccccc2)CC(c2ccccc2C(F)(F)F)=NO1 (stereo not given)	0	0	5	-6	-1	·	·
CCCC1=Nc2cc(C(=O)NCCCOC(C)C)ccc2Sc2ccccc21	21*	0	0	8	4	7	2
CCN(C(=O)c1cccc2c1-c1ccccc1C2=O)c1ccccc1	-10	-1	-25	4	-28	·	·
C=CCN1c2ccccc2[C@]23C[C@@H](C(=O)OC)N(C(=O)NC4CCCC4)C2=NC(C(=O)OC)=C(C(=O)OC)[C@H]13	21*	0	3	10*	-2	3	1
CCOc1cc(/C=N/NC(=O)COc2ccc(C)cc2)ccc1OC(=O)c1cccs1	21*	0	-2	4	0	10	2
CCCCNC(=O)NS(=O)(=O)c1ccc(NC(=O)CSc2nnc(-c3cccs3)n2-c2ccc(OC)cc2)cc1	6	0	2	2	-3	·	·
O=C(NCc1cn(-c2ccccc2)nc1-c1ccc(F)cc1)c1cccc([N+](=O)[O-])c1	21*	0	-1	9	-4	7	2
C=CCOC(=O)N[C@H](c1ccc(-c2ccccc2)cc1)[C@H](C)/C=C/CC(=O)OC	11	1	-7	5	-2	·	·
COc1ccccc1C1=NC(c2ccc(C)cc2)N=C1C (stereo not given)	95*	1	3	6	-1	0	0
CC(C)(C)S(=O)N1Cc2cc(C(=O)N[C@@H]3CCN(Cc4ccccc4)C3)nc(-c3cccc(-c4cc5ccccc5o4)c3)c2[C@@H]1CCO (stereo not given in full)	20*	-1	3	6	3	18	9
